Assay results taken from PubChem BioAssay (EPA / NIEHS).
The source made the active and inactive calls. The calls were made as follows: active = hit-call score of the fitted dose curve at least 0.9, where 1 is the maximum; inactive = score below 0.9.

Experiments:
Details in all cases: mRNA level, 48 h; actives raise or lower the signal
[1] = read-out: Cyclin D1 (CCND1), CCND1 (gene 595); experiment: LTEA_HepaRG_CCND1: Life Technologies and Expression Analysis (LTEA) Assay for Cyclin D1 (CCND1) using HepaRG (AID 2283451);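 as to AC50: differentiated human HepaRG liver cells in serum-free induction medium; TaqMan qRT-PCR transcript level normalised to ACTB GAPDH and POLR2A housekeeping genes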
In short: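 qRT-PCR (Fluidigm 96.96 array) read-out of transcript level, housekeeping-normalized (ACTB/GAPDH/POLR2A). HepaRG cells, 48 h chemical exposure, 8-point half-log series from 100 uM, 0.5% DMSO vehicle; gain or loss relative to DMSO baseline.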

[2] = read-out: catalase (CAT), CAT (gene 847); experiment: LTEA_HepaRG_CAT: Life Technologies and Expression Analysis (LTEA) Assay for catalase (CAT) using HepaRG (AID 2283452)
In short: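 HepaRG cells in serum-free induction medium, 0.5% DMSO vehicle, exposed 48 h in duplicate over 8 half-log concentrations from 100 uM. CAT mRNA measured by qRT-PCR, normalized to ACTB, GAPDH, POLR2A; bidirectional fit versus DMSO.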

[3] = read-out: flavin-containing dimethylaniline monooxygenases 3 (FMO3), FMO3 (gene 2328); experiment: LTEA_HepaRG_FMO3: Life Technologies and Expression Analysis (LTEA) Assay for flavin-containing dimethylaniline monooxygenases 3 (FMO3) using HepaRG (AID 2283453);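 as to AC50: differentiated human HepaRG liver cells in serum-free induction medium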
In short: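 FMO3 transcript quantified by TaqMan qRT-PCR against three housekeeping genes after 48 h chemical exposure of HepaRG cells. Eight-point half-log series, top 100 uM, 0.5% DMSO vehicle; phenobarbital 1mM induction control; up- or down-regulation fitted.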

[4] = read-out: Cytochrome P450 (CYP1A1), CYP1A1 (gene 1543); experiment: LTEA_HepaRG_CYP1A1: Life Technologies and Expression Analysis (LTEA) Assay for Cytochrome P450 (CYP1A1) using HepaRG (AID 2283454)
In short: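 qRT-PCR read-out: CYP1A1 transcript normalized to three housekeeping genes, fitted bidirectionally against 0.5% DMSO vehicle baseline. Human HepaRG cells, 48 h chemical exposure, 8-point half-log series topping at 100 uM.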

[5] = read-out: CFLAR gene, CFLAR (gene 8837); experiment: LTEA_HepaRG_CFLAR: Life Technologies and Expression Analysis (LTEA) Assay for CFLAR gene using HepaRG (AID 2283455)
In short: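 qRT-PCR read-out (Fluidigm/TaqMan) of CFLAR mRNA, normalized to three housekeeping genes, in differentiated human HepaRG cells after 48 h chemical exposure; 8-point half-log series from 100 uM in 0.5% DMSO; bidirectional curve fitting versus DMSO.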

[6] = read-out: Forkhead box O1 (FOXO1), FOXO1 (gene 2308); experiment: LTEA_HepaRG_FOXO1: Life Technologies and Expression Analysis (LTEA) Assay for Forkhead box O1 (FOXO1) using HepaRG (AID 2283456)
In short: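 HepaRG, 48 h exposure, 8-pt half-log series from 100 uM in 0.5% DMSO, duplicates; Fluidigm qRT-PCR mRNA, housekeeping-normalised; bidirectional fit vs DMSO baseline.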

[7] = read-out: growth arrest and DNA damage 45 (GADD45A), GADD45A (gene 1647); experiment: LTEA_HepaRG_GADD45A: Life Technologies and Expression Analysis (LTEA) Assay for growth arrest and DNA damage 45 (GADD45A) using HepaRG (AID 2283458)
In short: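 Transcript induction or loss, quantified by TaqMan qRT-PCR against three housekeeping genes, is the read-out. HepaRG cells received chemicals for 48 h across eight half-log concentrations from 100 uM in 0.5% DMSO; gain and loss fitted relative to DMSO.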

[8] = read-out: ABC Transporter (ABCB1), ABCB1 (gene 5243); experiment: LTEA_HepaRG_ABCB1: Life Technologies and Expression Analysis (LTEA) Assay for ABC Transporter (ABCB1) using HepaRG (AID 2283460)
In short: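 HepaRG, 48 h exposure, 8-pt half-log series from 100 uM, 0.5% DMSO vehicle, duplicates. Readout: ABCB1 transcript by Fluidigm TaqMan qRT-PCR, housekeeping-normalized; bidirectional curve fit vs DMSO baseline.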

[9] = read-out: Forkhead box O3 (FOXO3), FOXO3 (gene 2309); experiment: LTEA_HepaRG_FOXO3: Life Technologies and Expression Analysis (LTEA) Assay for Forkhead box O3 (FOXO3) using HepaRG (AID 2283459)
In short: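 qRT-PCR readout of FOXO3 transcript, normalized to three housekeeping genes (ACTB, GAPDH, POLR2A); gain or loss fitted against 0.5% DMSO vehicle. HepaRG cells, 48 h chemical exposure, 8-point half-log series, top 100 uM.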

Row | Structure (SMILES) | outcome [1] | outcome [2] | outcome [3] | AC50 [4] | outcome [5] | outcome [6] | outcome [7] | AC50 [8] | outcome [9] | AC50 [2] | AC50 [3] | outcome [4] | AC50 [7] | outcome [8] | AC50 [1] | AC50 [9] | AC50 [5]
1 | Cc1nc(N(C)C)nc(OC(=O)N(C)C)c1C | inactive | inactive | inactive | 34.3 µM (active) | inactive | inactive | inactive | 9.92 µM (active) |  |  |  |  |  |  |  |  | 
2 | CC(C)=CC1C(C(=O)OCc2coc(Cc3ccccc3)c2)C1(C)C (stereo not given) | inactive | inactive | inactive | 60.8 µM (active) | inactive | inactive | inactive | 29.3 µM (active) | inactive |  |  |  |  |  |  |  | 
3 | CC(C)N1C(=O)N(c2ccccc2)CSC1=NC(C)(C)C | inactive |  |  |  | inactive | inactive |  | 17.7 µM (active) | inactive | 75.4 µM (active) | 91.2 µM (active) | inactive | 81.2 µM (active) |  |  |  | 
4 | Clc1nc(Cl)nc(Nc2ccccc2Cl)n1 | inactive | inactive | inactive | 25.5 µM (active) | inactive | inactive | inactive |  | inactive |  |  |  |  | inactive |  |  | 
5 | Clc1cccc(C(Cl)(Cl)Cl)n1 | inactive | inactive | inactive |  | inactive | inactive |  |  | inactive |  |  | inactive | 89.4 µM (active) | inactive |  |  | 
6 | CS(=O)(=O)c1ccc(C(=O)C2C(=O)CCCC2=O)c([N+](=O)[O-])c1 | inactive | inactive | inactive | 19.1 µM (active) | inactive | inactive | inactive |  | inactive |  |  |  |  | inactive |  |  | 
7 | CCC(C)n1c(=O)[nH]c(C)c(Br)c1=O (stereo not given) |  |  |  | 5.11 µM (active) | inactive | inactive | inactive |  |  | 40.4 µM (active) | 29 µM (active) |  |  | inactive | 27.6 µM (active) | 14.3 µM (active) | 
8 | N#Cc1c[nH]cc1-c1cccc2c1OC(F)(F)O2 |  |  |  | 77.2 µM (active) |  | inactive | inactive |  |  | 74.9 µM (active) | 71.8 µM (active) |  |  | inactive | 50 µM (active) | 12.3 µM (active) | 14.7 µM (active)
9 | O=C(Nc1ccccc1-c1ccc(Cl)cc1)c1cccnc1Cl | inactive | inactive | inactive | 52.5 µM (active) | inactive | inactive | inactive |  | inactive |  |  |  |  | inactive |  |  | 
10 | COP(=S)(OC)Oc1ccc([N+](=O)[O-])c(C)c1 | inactive | inactive | inactive | 50 µM (active) | inactive | inactive | inactive |  | inactive |  |  |  |  | inactive |  |  | 
11 | CC1(C)CON(Cc2ccccc2Cl)C1=O | inactive | inactive | inactive | 50 µM (active) | inactive | inactive | inactive | 9.19 µM (active) | inactive |  |  |  |  |  |  |  | 
12 | CS(=O)(=O)c1cc(C(F)(F)F)ccc1C(=O)c1cnoc1C1CC1 | inactive | inactive | inactive | 78 µM (active) | inactive | inactive | inactive |  | inactive |  |  |  |  | inactive |  |  | 
13 | COc1ccc(-c2ccccc2)cc1NNC(=O)OC(C)C | inactive | inactive | inactive | 75.1 µM (active) | inactive | inactive | inactive |  | inactive |  |  |  |  | inactive |  |  | 
14 | Cc1ccc(N=CN(C)C=Nc2ccc(C)cc2C)c(C)c1 | inactive | inactive | inactive | 41.2 µM (active) | inactive | inactive | inactive |  | inactive |  |  |  |  | inactive |  |  | 
15 | CC(C)N1C(=O)c2ccccc2NS1(=O)=O | inactive | inactive | inactive |  | inactive | inactive | inactive |  | inactive |  |  | inactive |  | inactive |  |  | 
16 | CCNC(=O)NC(=O)C(C#N)=NOC | inactive | inactive | inactive | 50 µM (active) | inactive | inactive |  |  | inactive |  |  |  | 0.361 µM (active) | inactive |  |  | 
17 | COCC(C)N(C(=O)CCl)c1c(C)csc1C (stereo not given) | inactive | inactive | inactive | 50 µM (active) | inactive | inactive | inactive |  |  |  |  |  |  | inactive |  |  | 
18 | CCSC(=O)N1CCCCCC1 | inactive | inactive | inactive |  | inactive | inactive | inactive |  | inactive |  |  | inactive |  | inactive |  |  | 
